Test results from PubChem BioAssay (NCI).
The panel holds about 83,000 compounds, 20% with a hit somewhere; the sample as a whole holds those more often.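 Each cell line was grown in a 96-well plate and treated with one concentration of compound for 48 hours. Values below 10 were considered active.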 Unmarked numbers belong to inactive results. Active and inactive are the calls of the source.

Tests used:
Test in all cases: NCI-60 one-dose screen, 48 h (100 = growth as untreated, 0 = no growth, -100 = all killed)
Conditions in all cases: 10 µM unless noted
NCI-H23 lung = system: NCI-H23 lung
NCI-H226 lung = system: NCI-H226 lung
NCI-H322M lung = system: NCI-H322M lung
HOP-62 NSCLC = system: HOP-62 NSCLC
NCI-H460 lung = system: NCI-H460 lung
HOP-92 NSCLC = system: HOP-92 NSCLC
NCI-H522 lung = system: NCI-H522 lung
A549/ATCC NSCLC = system: A549/ATCC NSCLC
786-0 renal = system: 786-0 renal
COLO 205 colon = system: COLO 205 colon

SMILES	growth (NCI-H23 lung) [%]	growth (NCI-H226 lung) [%]	growth (NCI-H322M lung) [%]	growth (HOP-62 NSCLC) [%]	growth (NCI-H460 lung)	growth (HOP-92 NSCLC)	growth (NCI-H522 lung)	growth (A549/ATCC NSCLC) [%]	growth (786-0 renal)	growth (COLO 205 colon)
Cc1ccc(S(=O)(=O)Oc2cc(OS(=O)(=O)c3ccc(C)cc3)cc(OS(=O)(=O)c3ccc(C)cc3)c2)cc1	98.9	101	140	101	100%	72.1%	80.8%	97.5	101%	114%
CCN1C(=O)N(CC)C2Nn3c(s/c(=C\c4cccc([N+](=O)[O-])c4)c3=O)=NC21 (stereo not given)	57.7	88	64.3	62.3	23.8%	75.8%	18.5%	45.1	36%	6.72% (active)
C=C(C)[C@@H]1CC[C@]2(C)[C@H](CC=C3[C@@H]4CC(C)(C)CC[C@]4(C(N)=O)CC[C@]32C)[C@@]1(C)CCC#N	27.9	49.7	72.1	56.7	12.8%	32%	7.77% (active)	17.6	26.1%	-12.1% (active)
CN1CCN(CCCOc2ccc3nc(Nc4ccc(F)c(F)c4)ccc3c2)CC1	51.5	62.9	68	22.5	7.51% (active)	5.74% (active)	-50.4% (active)	16.1	2.05% (active)	-72% (active)
Cc1ccc2nc3ccccc3c(NCc3ccccc3)c2c1	35.8	49.8	40.8	43.5	17.1%	-6.69% (active)	37%	40.2	34.3%	8.06% (active)
C=CCOC1=CC(=O)c2ccccc2C1=O	50.6	100	91.6	95.6	105%	114%	74%	91.4	102%	110%
CC(=O)[C@@H]1CC[C@]2(COS(=O)(=O)c3ccc(C)cc3)CC[C@]3(C)[C@H](CC[C@@H]4[C@@]5(C)CCCNC(C)(C)[C@@H]5CC[C@]43C)[C@@H]12	78.6	86	93.7	87.1	41.8%	57.6%	89.8%	70.5	89.5%	-62.4% (active)
CC1(C)OC2C(CO[Si](C)(C)C(C)(C)C)OC(n3c(I)c(C#C[Si](C)(C)C)c(=O)[nH]c3=O)C2O1 (stereo not given)	76.9	103	106	99.1	106%	98.8%	90%	94.9	93.9%	111%
NC(=N\N=C/c1ccccc1[N+](=O)[O-])/C(N)=N\N=C/c1ccccc1[N+](=O)[O-]	104	107	146	94	104%	89%	89.3%	114	103%	109%
COc1ccc(NC(=O)CSc2nc(C)c(C(C)=O)n2-c2ccc(Cl)cc2)cc1	90.6	86.6	100	88.5	102%	106%	78.1%	97.1	106%	102%
